Drawing on ChEMBL document CHEMBL4513216, “Probing the Open Global Health Chemical Diversity Library for Multistage-Active Starting Points for Next-Generation Antimalarials” (ACS Infect Dis, 2020), this text covers INHIBITION for 115 compounds.

Screen size: about 68,000 compounds; about 2,700 (4%) showed an effect of 50% or more. Many of the other results were omitted from the sample, so strong results are more common in it than they were.

The test has as its system Plasmodium berghei. Description: Screen against P. berghei liver stage (PbLuc), transformed with Luciferase, at 2uM. Conditions: tested at 2 uM. Type of test: functional, HepG2.
Take `Cc1ncc(CN2CCC(O)(c3ccccc3F)CC2)cn1`: the INHIBITION is reported as 4.19%.
The same measure for `O=C(COCc1ccccc1)N1CCCC(n2cncn2)C1` (stereo not given): 24.15%; for `O=C(COCC(=O)N1CCCCCC1)NCc1cccc(Br)c1`: 50.97%; for `O=C1Nc2ccccc2CC12CCCN2Cc1ccc(C(F)(F)F)cc1` (stereo not given): -27.83%.
Regarding `CC(C)c1cc(C(=O)N2CCC3(CC2)c2ccccc2[C@@H](N)[C@@H]3O)cs1`, the INHIBITION was found to be 16.28%.
Under `O=C(Nc1cccnc1)[C@H]1CN(Cc2ccccn2)C[C@H]2OCC[C@@H]12` stands -43.55%.
Under `O=C(Nc1ccccc1)N1CC(C(=O)N2CCCC2)C2(CCOCC2)C1` (stereo not given) stands 51.72%; under `O=C(Nc1c(N2CCCC2)cccc1N1CCCC1)c1ccccn1`, 32.26%.
Under `COc1ccc(C2CCCN2S(=O)(=O)c2cc(F)ccc2F)cc1` (stereo not given) stands 7.24%.
In the case of `Cc1nc(-c2ccccc2)n(CC(=O)NC(C)C2CC2)n1` (stereo not given), the INHIBITION is recorded as 32.56%.
The same measure for `O=C(NCCN1CCCC(CO)C1)c1ccc2sccc2c1` (stereo not given): 13.99%; for `Cc1[nH]ncc1C(=O)N1CCCC(c2ccn[nH]2)C1` (stereo not given): -1.46%; for `O=C(c1ccccc1)N1C[C@H]2CC[C@@H](C1)N(S(=O)(=O)c1cccnc1)C2`: -23.58%.
Regarding `CNC(=O)CN1C(=O)CCC12CCCN(Cc1ccccc1F)C2` (stereo not given), the INHIBITION is -12.98%.
The same measure for `c1ccc(CCN2CCOC(Cn3cccn3)C2)nc1` (stereo not given): 23.71%; for `O=C(NCC1CCOC1)N1CCN(Cc2ccc3c(c2)CCO3)CC1` (stereo not given): 10.62%.
Under `CC(=O)N[C@@H]1CN(C2CCN(c3cccc(C)c3C)CC2)C[C@H]1C(C)C` stands 29.13%; under `O=C(NCCn1cc(Cl)cn1)C1CCN(C(=O)C2CC2)CC1`, 23.64%; under `CC1(C)CC(N(Cc2cccnc2)Cc2cccc(F)c2)CC(C)(C)N1`, -4.26%.
The same measure for `CCC(=O)N1CCC2(CC1)CC(CC(N)=O)c1ccc(F)cc12` (stereo not given): -10.13%; for `c1cnc(-c2nc(CN3CCn4c(nnc4C4CC4)C3)cs2)nc1`: 63.64%; for `O=C(Cn1cnc(-c2cccs2)cc1=O)Nc1cccnc1`: -8.7%.
Regarding `CC(C)c1ccc(CS(=O)(=O)Cc2nc(N)nc(N(C)C)n2)cc1`, the INHIBITION is given as 64.9%.
Take `CCc1nnc2n1CCN(C(=O)c1ccc3[nH]cnc3c1)C2`: the INHIBITION worked out at -17.45%.
In the case of `O=C(CSC1CCCC1)N1CCN(C(=O)C2CC2c2cccs2)CC1` (stereo not given), the INHIBITION came out at 10.39%.
In the case of `N#Cc1ccccc1N1CCCN(C(=O)CCc2ccco2)CC1`, the INHIBITION is recorded as 75.56%.
The same measure for `N#Cc1cccnc1N1CCCN(C(=O)CCn2cccn2)CC1`: 41.76%.
On to `O=C(Cc1ccc2c(c1)OCO2)N1CCCN(c2nccs2)CC1`, for which the INHIBITION came out at 79.21%.
The same measure for `O=C1NCCCCC1Sc1n[nH]c(=O)n1C1CC1` (stereo not given): -5.76%; for `O=C(c1cn(CC(=O)N2CCCCC2)c2ccccc12)C1CC1`: -27.61%.
Under `CNC(=O)CN1CC[C@H]2CN(C(=O)c3ccc(C)cc3)C[C@H]2C1` stands 51.94%; under `CCc1nnc2n1CCN(C(C(=O)N(CC)CC)c1ccccc1)C2` (stereo not given), 47.85%.
With `c1cnc2c(c1)nc1n2[C@@H](CNCc2nccs2)COC1`, the INHIBITION was determined as -111.95%.
Turning to `O=C(CC[C@@H]1CCCN2CCCC[C@H]12)NCCc1nc(O)cc(O)n1`, the INHIBITION is listed as 51.77%.
The same measure for `COc1cccc(CNC(=O)CCC2=Nc3ccccc3S(=O)(=O)N2)c1`: -1.65%.
`COCCN1CCC2(COCc3c(C)nc(N(C)C)nc32)C1` (stereo not given): the INHIBITION is 54.62%.
For the compound `Cc1nc(C)n(CC2CCCCN2CC(=O)Nc2c(C)n[nH]c2C)n1` (stereo not given), the INHIBITION is on record as -91.52%.
The same measure for `CCOC(=O)C1CCCN(c2ccc(-c3nc(C)no3)cn2)C1` (stereo not given): -9.62%; for `COc1cc(COCC2CCN(Cc3ccccn3)CC2)cc(OC)c1`: 5.98%; for `COc1ccccc1C(C)CC(=O)N1CC[C@H](O)C1` (stereo not given in full): -22.65%.
Under `CC(=O)c1c(C)nn(S(=O)(=O)c2ccc(Cl)cc2)c1C` stands 11.8%.
Under `c1cncc(N2CCOCC3(CCCN(Cc4cccs4)C3)C2)c1` (stereo not given) stands -26.24%; under `CN1C(=O)C2(CCNCC2)c2cc(F)ccc21`, 37.75%.
`Cc1occc1C(=O)N1CCc2ncnc(-c3cnn(C)c3)c2CC1`: the INHIBITION is recorded as 23.27%.
Under `O=C(c1sccc1C1CC1)N1CCN(c2nccs2)CC1` stands -15.54%.
The same measure for `COC(=O)c1cccc(C(=O)N2CCN(c3cc(Cl)ccc3C)CC2)n1`: 18.76%.
Under `Cc1ocnc1C(=O)N1CCC2(CC1)c1nc[nH]c1CCN2CC(C)C` stands 52.83%.
With `Cn1ncc2c1NC(=O)CC2c1ccccc1Cl` (stereo not given), the INHIBITION is recorded as 33.16%.
Take `COc1ncc(C2(O)CCN(Cc3cc(F)ccc3F)CC2)c(OC)n1`: the INHIBITION came out at -48.87%.
Under `CNC(=O)c1ccc(NC(=O)NC(C)c2cc(C)oc2C)c(C)c1` (stereo not given) stands 41.05%; under `COCc1nccc(C2CCCN(Cc3ccc(SC)cc3)C2)n1` (stereo not given), 35.63%; under `O=C1CC[C@@H](C(=O)N2CCC(Cn3cc(C4CCCCC4)nn3)CC2)N1`, 17.61%.
Under `COCCN1C[C@H]2CCN(C(=O)c3cc(C)on3)CC[C@H]2S1(=O)=O` stands 63.35%.
The same measure for `CS(=O)(=O)N1CCOCC2(CN(Cc3ccc(F)cc3)CCO2)C1` (stereo not given): -64.46%.
`Cc1ncncc1C(=O)N1CCCN(Cc2ncc(Cl)n2C)CC1`: the INHIBITION worked out at -16.3%.
Under `COc1ccccc1OCc1cc(C(=O)N2CCC(NC(C)=O)C2)n[nH]1` (stereo not given) stands -49.85%; under `COCCN1CCC(c2cncc(-c3cccc(Cl)c3)n2)CC1`, 32.39%; under `CN(C)S(=O)(=O)N1CCC[C@]2(C[C@@H](Oc3ccccn3)CO2)C1`, 19.61%.
Under `O=C(COc1ccccc1)NCCNC(=O)c1scnc1Cl` stands 7.71%; under `COC(=O)[C@@H]1C[C@H](NC(=O)c2cc(=O)[nH]c3ccc(C)cc23)CN1C`, 76.07%.
The same measure for `CCOC(=O)N1CCC(NC(C)c2ccccc2-n2cccn2)CC1` (stereo not given): 52.89%.
Consider `Cc1nccn1CCCn1cncc1-c1ccc2c(c1)CCC(C)N2C` (stereo not given), for which the INHIBITION is reported as 12.29%.
As for `CCn1ccnc1CNCC1CCCN1c1cccnn1` (stereo not given), the INHIBITION is 39.92%.
For `Cc1ccc(CN(C(=O)NCC(c2cccs2)N(C)C)C2CC2)o1` (stereo not given), the INHIBITION was -38.2%.
The same measure for `CC1=N[C@@]2(CC[C@@H]3CN(Cc4ccc(C)cc4)C[C@@H]32)C(=O)N1CC1CC1`: 41.38%; for `Cc1c(O)cccc1C(=O)N1CCCC2(C1)C(=O)N(C)c1ccccc12` (stereo not given): -91.67%.
The same measure for `COc1ccc(NC(=O)C2CCCO2)cc1OCc1cccnc1` (stereo not given): 61%; for `CCCn1ncc(C2CC(=O)NCc3nc4cc(C)ccn4c32)c1C` (stereo not given): 48.21%; for `COCCOCC(=O)N1CCC(O)(c2ccc3nc(C)ccc3c2)CC1`: -3.38%.
Regarding `CN1C(=O)CCCC12CCCN(C(=O)c1cc(F)cc(F)c1)C2` (stereo not given), the INHIBITION is reported as 12.83%.
Under `O=S(=O)(c1c(Cl)nc2sccn12)N1CCCC2(CCNC2)C1` (stereo not given) stands 12.83%; under `CCc1nc(CNC(C)Cn2cccn2)cs1` (stereo not given), 55.7%.
The same measure for `CCS(=O)(=O)N1CC(=O)N(CCCc2ccccc2)CC(O)C1` (stereo not given): 12.44%; for `Cc1cnc(CN(Cc2cccc(O)c2)CC2CC2)cn1`: -14.45%.
Under `COCc1nc2nc(O)c3c(n2n1)NC(=O)CC3c1ccc(SC)cc1` (stereo not given) stands -19.97%; under `CCC(=O)NCc1cc(C2CC2)n(C2CCCC2)n1`, 50.7%; under `CC(C)Nc1cccc(CC2CCN(C)C2)n1` (stereo not given), -5.42%.
In the case of `Cn1nc2c(cc1=O)CN(Cc1coc(-c3ccccc3)n1)CC2`, the INHIBITION is on record as 17.31%.
Under `CC1CCN(C(=O)c2cc(NC(=O)c3ccccc3)n(C)n2)CC1` stands -57.06%; under `O=C(NCCN1CCOCC1)NCc1ncc(-c2ccccc2)o1`, 24.89%; under `CC(NC(=O)CCCc1nc(C(C)(C)C)no1)c1nnc2n1CCC2` (stereo not given), 19.04%.
The same measure for `CCN(CCn1cccn1)Cc1nc(-c2ccc(F)cc2)oc1C`: -11.66%; for `COCC1Cn2nnc(-c3cnn(C)c3)c2CN1Cc1cccs1` (stereo not given): -34.95%.
`COc1coc(C(=O)Nc2nc(C)cs2)cc1=O`: the INHIBITION is given as -1.29%.
The same measure for `O=S(=O)(CCNCc1cc(O)c2cc(F)ccc2n1)N1CCCC1`: -9.89%.
Take `O=C(Nc1ccccc1)N1CCC2(CC(=O)N(c3ccsc3)C2)C1` (stereo not given): the INHIBITION came out at 57.31%.
The same measure for `O=C(CC1CC1)N1CCc2ncc(Cn3cncn3)n2CC1`: 31.73%; for `Cc1nc(N[C@H]2COC[C@@H]2N2CCCCC2)c2c(C)nn(C)c2n1`: -11.88%.
The same measure for `CN1CCC2(CCCN(C(=O)c3cncn3C)C2)CC1`: 13.26%.
Take `O=C(CN1CCCc2sccc2C1=O)NC1CCc2nccn2C1` (stereo not given): the INHIBITION is reported as -4.89%.
The same measure for `Cc1cn2c(n1)CCC(NC(=O)CCOc1cccc(F)c1)C2` (stereo not given): -34.22%; for `COc1ccc(CCN2C(=O)O[C@@H]3CN(C4CCOCC4)C[C@@H]32)cc1`: 1.42%.
The same measure for `CSc1ccccc1CN1C[C@@H]2CC[C@H]1CN(Cc1[nH]cnc1C)C2`: 8.26%; for `O=C(NCC1CC1)C1CCC2(CCN(C(=O)c3ccncc3)CC2)O1` (stereo not given): 52.36%; for `CC(=O)N1CC2(CCCN2Cc2ccc(Cl)cc2)Cc2ccccc21` (stereo not given): 6.9%.
Under `Cc1nccnc1N1C[C@H]2CN(C3CCOCC3)C[C@@]2(C(=O)O)C1` stands 8.93%; under `Cc1nn(C)c(C)c1C1CCCN1Cc1nc2ccccc2n1C` (stereo not given), 53.11%; under `O=C(NCC1OCCc2cn(CC3CCOCC3)nc21)c1ccncc1` (stereo not given), 56.71%.
As for `Cc1nn(Cc2ccc(C(=O)NCCCN3CCOCC3)o2)c(C)c1Cl`, the INHIBITION stood at 32.66%.
The same measure for `CC(C)N(C)Cc1cnc2n1CCN(C(=O)Cc1cccs1)C2C` (stereo not given): 70.31%; for `CCC[C@@H]1CN(c2ncnc3sccc23)C[C@H]1NS(C)(=O)=O`: 46.58%; for `CCO[C@@H]1CO[C@@]2(CCCN(S(=O)(=O)c3ccccc3)C2)C1`: 32.66%.
Under `O=C(Cc1cccs1)NCC(=O)Nc1cn[nH]c1` stands 28.49%; under `CC(=O)N1CCC(NC(=O)c2cc(Cl)ccc2-n2cnnn2)CC1`, 53.19%.
The same measure for `Cc1ccc(-c2ncc(C(=O)N3CCCN4CCC[C@H]4C3)c(O)n2)cc1`: 32.26%.
`CCc1cc(=O)n(CC(=O)NCC2CCCO2)c(-c2cccc(F)c2)n1` (stereo not given): the INHIBITION came to 23.65%.
Under `COc1cccc(OCC2CCCN(C(=O)CCn3ccnc3)C2)c1` (stereo not given) stands 50.59%.
Under `CNC(=O)C1Cn2ccnc2C2(CCN(Cc3cccc(C)n3)CC2)O1` (stereo not given) stands -15.95%.
For the compound `CCn1c(CN2CCCN(C(=O)OC)CC2)nc2c(F)cccc21`, the INHIBITION is 20.28%.
For the compound `Cn1cc(CN2CCOC(c3cccc(-c4cncnc4)n3)C2)cn1` (stereo not given), the INHIBITION is on record as 0.12%.
As to `O=C(NCCCc1nc(=O)[nH][nH]1)c1ccc(Cl)cn1`, the INHIBITION is on record as 43.28%.
Regarding `Cc1nc[nH]c1CN1CCCn2nc(CN3CCC(F)(F)CC3)cc2C1`, the INHIBITION is 8.48%.
The same measure for `O=C(CN1CCC(c2ccccc2)CC1)NCc1cc2n(n1)CCNC2`: 5.21%; for `O=C(C1CCCN1Cc1nc(-c2ccco2)no1)N1CCSCC1` (stereo not given): 58.05%; for `c1cncc(-c2noc(CN3CCCC3Cn3cccn3)n2)c1` (stereo not given): 5.59%.
